Sfp PPTase inh = qHTS Assay for Inhibitors of Bacillus subtilis Sfp phosphopantetheinyl transferase (PPTase); Biochemical Sfp PPTase activity, qHTS; AID 1490, 2009; 4'-phosphopantetheinyl transferase ffp (Bacillus subtilis), Q9F4F7; Potency, µM, without a hit: largest response in the series, negative = inhibition, actives largely listed as inhibitors; actives 3.5% (n = 310,000);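 note: the enzyme is Sfp with the accession as filed and its product quenches rhodamine fluorescence; potency is the fitted concentration of half-maximal effect; 0% = enzyme reaction without inhibitor and -100% = no enzyme wells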
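Reaction rates are the 30-min fluorescence difference (ex 525, em 598 nm) in wells containing 15 nM Sfp, 5 uM rhodamine-CoA and 12.5 uM BHQ-2-YbbR at pH 7.6 with 10 mM MgCl2.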
TCR activator = Activators of T cell receptors: qHTS campaign; primary human leukocytes, anti-CD3, IL-2 HTRF, 48 h; Potency, µM (series often up to 9.22 µM), for inactives: at the top dose activation of IL-2 secretion, most hits filed as activators; 330,000 tested, under 10 active; AID 504894, 2011; note: % of control where 0% means no effect
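TCR engagement came from a-CD3 beads alone, with compounds added to primary human leukocytes for 48 hr. Secreted IL-2 bridged europium cryptate- and d2-labelled anti-IL-2 antibodies, giving FRET emission at 665nm after 320nm excitation.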
uPA surface inh = qHTS for Inhibitors of Cell Surface uPA Generation; Potency, µM (titrated, usually from 38.3 µM), for inactives: at the highest dose activity change, negative = inhibition, hits mostly inhibitors; cell surface uPA generation assay, qHTS; AID 540303, 2011; actives 0.31% (n = 330,000); active = well fitted inhibition curve with a large enough effect; inconclusive = small, poorly fitted or top-dose-only effect; inactive = no such curve, though single readings can be large or run the other way; tested in mouse RAW 264.7 cells; note: potency is the fitted concentration of half-maximal effect; % is set by controls: 0 for no effect and ±100 for the full control effect; nearly all actives have a fitted effect of over 55% in size
ClpP mod = qHTS Assay for Activators of ClpP; ATP-dependent Clp protease proteolytic subunit (Bacillus subtilis (strain 168)), P80244; actives 1.9% (n = 340,000); AID 651965, 2013; purified B. subtilis ClpP, FRET peptide cleavage, 20 min; Potency, µM (titrated, usually from 57.5 µM), inactives show at the highest dose activity change, negative = active; active = well fitted falling curve with a large enough effect; inconclusive = small, poorly fitted or top-dose-only effect; inactive = no such curve, though single readings can be large or run the other way; note: potency is the fitted concentration of half-maximal effect; the source files actives as falling curves though it sought activators and does not explain the sign; nearly all actives have a fitted effect of over 65% in size
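Buffer: 100 mM Tris/HCl pH8, 100 mM KCl, 0.05% low protease BSA, 2.5% glycerol, 0.01% Tween-20. ClpP 10 microg/mL final; 20 min RT; delta FRET normalized to ADEP and DMSO controls.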
* marks the source's active call; other numbers are inactive results; ? = inconclusive; . = no result shown; [ ] = another dose, or the depositor's remark. Sampled rows, rich in hits. Any-hit rate of the full collection: about 4.2%. Unless noted, calls come from the whole dose curve; as a rule, active = well fitted curve in the direction sought with a large enough effect; inconclusive = small, poorly fitted or top-dose-only effect, or another doubt; inactive = no such curve, though single readings can be large; an effect the other way counts as inactive or inconclusive.

SMILES | Sfp PPTase inh | TCR activator | uPA surface inh | ClpP mod
N#Cc1cccc(NC(=O)N2CC3(CCN(C(=O)Oc4ccccc4)CC3)C2)c1 | 14% | . | . | .
O=C(CN1C(=O)CN=C(c2ccccc2)c2ccccc21)NCc1ccco1 | 9% | -2% | 5% | -3%
CC1(C)[C@H](C(=O)O[C@H](C#N)c2cccc(Oc3ccccc3)c2)[C@@H]1C=C(Br)Br | -23% | . | . | .
CC(C)OC(=O)c1c(N)n(Cc2ccco2)c2nc3ccccc3nc12 | 50µM* | -6% | 6% | 14µM*
Cc1nn(CCC#N)c2c1P(=S)(N1CCCC1)OC(c1ccc(F)cc1)=N2 (stereo unspecified) | 10µM* | 1% | 13% | 1%
O=C1NC(=O)N(c2ccc3c(c2)OCO3)C(=O)/C1=C/c1ccsc1 | 40µM* | 8% | 8% | -3%
CCOC(=O)c1cccc(NC(=O)c2cnc(N3CCCCC3)c3ccccc23)c1 | . | . | . | 28µM*
CCc1ccc(CN2CCN(C(=O)Cc3ccccc3)CC2)cc1 | ? | 0% | -3% | .
O=C(Oc1ccccc1)N1CCC2(CCCN(Cc3nccs3)C2)CC1 | 11% | . | . | .
CCCNC(=O)c1c(N)n(Cc2ccco2)c2nc3ccccc3nc12 | ? | -3% | . | 28µM*
CCc1ccc(N2C(=O)NC(=O)C(Cc3ccc(OC)cc3OC)C2=O)cc1 (stereo unspecified) | 50µM* | 12% | 1% | -1%
CC/C=C\C/C=C\C/C=C\C/C=C\C/C=C\CCCC(=O)NC(C)C(=O)O (stereo unspecified) | -11% | . | . | .
O=C(O)Cn1cc(/C=C2\C(=O)NC(=O)N(c3ccc(Cl)cc3)C2=O)c2ccccc21 | ? | 0% | 10% | 0%
CN(C)c1ccc(/C=C/C=C2/C(=O)NC(=O)N(c3ccccc3)C2=O)cc1 | 45µM* | 1% | 4% | .
CC(C)CNC(=O)c1c(N)n(Cc2ccco2)c2nc3ccccc3nc12 | 32µM* | 7% | 6% | 22µM*
Cc1cc(S(=O)(=O)NC(C)C)ccc1OCC(=O)N1CCN(Cc2ccc3c(c2)OCO3)CC1 | -13% | 3% | -5% | -2%
C=CCC[C@H](Cc1ccc(F)cc1)C(=O)OC[C@@H](Cc1c[nH]c2ccccc12)NC(=O)[C@@H](CC=C)CC(=O)N(CCO)Cc1ccccc1 | . | 1% | -14% | -10%
Cc1cccc(-n2c(O)c(/C=N/Nc3nc4c(c(=O)n(C)c(=O)n4C)n3C)c(=O)[nH]c2=S)c1 | 56µM* | 8%[46.1 µM] | -2% | -1%
O=C1NC(=O)N(CCc2ccc(F)cc2)C(=O)/C1=C\C=C\c1ccccc1 | -7% | -6% | 11% | .
COc1ccc(N2C(=O)NC(=O)/C(=C/c3cccc(OC(=O)c4cccs4)c3)C2=O)cc1Cl | ? | 3%[46.1 µM] | -6% | 4%
COc1ccc(CN2C(=O)NC(=O)/C(=C/c3ccc([N+](=O)[O-])o3)C2=O)cc1 | 50µM* | . | . | .
CN1CC=C2C(C#N)=C(N)C(C#N)(C#N)C(c3ccncc3)C2C1 (stereo unspecified) | 1% | 7% | -1% | 28µM*
NCC(CC(=O)O)c1ccc(Cl)s1 (stereo unspecified) | 24% | . | . | .
CNc1ccc2nc3ccccc3[n+](C)c2c1 | -25% | 37% | 4.5µM* | 0%
c1cc(CN2CCCC3(CCNCC3)C2)ccn1 | 1% | . | . | .
SMILES | Sfp PPTase inh | TCR activator | uPA surface inh | ClpP mod
CCCC[C@@H](CNC)NC[C@H](Cc1ccc(O)cc1)NCCc1ccc(OCC)cc1 | 24% | -4% | ? | -1%
[Hg+][c]1ccccc1 | 0.22µM* | . | . | -3%
Cc1ccccc1CN1CCNCC1 | 1% | . | 5% | .
CCc1ccc(N2C(=O)NC(=O)/C(=C/c3ccsc3)C2=O)cc1 | 50µM* | . | . | .
COc1ccc(Cn2c(N)c(C(=O)NCc3ccco3)c3nc4ccccc4nc32)cc1OC | ? | 5% | -3% | 32µM*
C[C@H]1CC[C@@]2(NC1)O[C@@H]1C[C@H]3[C@@H]4CC[C@@H]5C[C@@H](O)CC[C@@]5(C)[C@@H]4CC[C@]3(C)[C@@H]1[C@@H]2C | 17% | . | . | .
CN1C(=O)C(=Cc2ccccc2OCc2ccc(Cl)cc2)C(=O)N(C)C1=O | 50µM* | 3%[46.1 µM] | -4% | .
COC(=O)COc1ccc(C[C@@H](C)NC[C@H](O)c2cccc(Cl)c2)cc1 | -6% | . | . | .
CCOC(=O)c1c(N)n(Cc2ccc(OC)cc2)c2nc3ccccc3nc12 | 0% | . | . | .
COc1cc([C@@H]2c3cc4c(c(O)c3C[C@H]3COC(=O)[C@@H]32)OCO4)cc(OC)c1OC | . | . | . | 0%
Cc1ccc(OCC(=O)N2CCN(Cc3cccnc3)CC2)cc1 | ? | -8% | 4% | 1%
CCc1cc(=O)oc2cc(C)cc(OCC(=O)N3CCC(C(=O)O)(c4ccccc4)CC3)c12 | 9% | 11% | 3% | 4%
C[n+]1c2ccccc2nc2ccc(NCCO)cc21 | 79µM* | 12% | -6% | .
O=C1NC(=S)NC(=O)C1C1CCCCC1 | 79µM* | 1% | 24% | -1%
O=C1CSC(=S)N1Cc1cccs1 | . | -3% | ? | 0%
COCCNC(=O)c1c(N)n(CCC(C)C)c2nc3ccccc3nc12 | -3% | -3% | 8% | 16µM*
ClCCN(CCCl)c1ccc(C=Nc2ccncc2)cc1 | . | . | . | -6%
O=C1NC(=O)N(c2ccccc2)C(=O)/C1=C/C=C/c1ccco1 | 32µM* | -2% | 10µM* | 2%
COC(=O)[C@@H]1[C@@H](O)[C@@]2(O)c3c(OC)cc(OC)cc3O[C@@]2(c2ccc(OC)cc2)[C@H]1c1ccccc1 | 10% | . | . | .
O=C1NC(=O)N(c2ccc(Cl)cc2)C(=O)/C1=C\c1ccc(Sc2nc3ccccc3[nH]2)o1 | 71µM* | 1%[46.1 µM] | -2% | .
NC(N)=N/N=C/c1ccc(N2CCOCC2)cc1 | 2% | 4% | 7.9µM* | 4%
COCC1CCCCN1C(=O)c1ccc(OC)c(OC2CCN(C(C)C)CC2)c1 (stereo unspecified) | 7% | -11% | ? | -2%
CCOC(=O)c1ccc(NC(=O)c2sc3nc4c(cc3c2N)N2CCC4CC2)cc1 | . | . | . | -20%
O=C(Oc1ccc(Cl)c2ccccc12)N1CCCCC1 | -13% | -10% | 0% | 28µM*
Cc1ccc2cc(NC(=O)c3ccccc3)ccc2n1 | 6% | -2% | ? | -2%
COc1ccccc1C1c2[nH]c3ccccc3c2C[C@H]2C(=O)N(C3CCN(Cc4ccccc4)CC3)CC(=O)N12 (stereo partly specified) | 14% | 0% | ? | -1%
CC(C)(c1ccc(OCC2CO2)cc1)c1ccc(OCC2CO2)cc1 (stereo unspecified) | 6% | . | . | .

Source: PubChem BioAssay (National Center for Advancing Translational Sciences (NCATS))
